Sensor-assay potency score (higher = more potent) data for 39 sequences are collected here from the OligoGym collection.
Further: reference of the scale not given here.

One test has as its target IL16. The test is described as follows: pooled miR-30 sensor sort-seq; sequence = guide strand. As to conditions: shRNA.
Regarding TGATTCACCATTGAGCTCCAGA, the sensor-assay potency score (higher = more potent) is -0.0119. Consider TTCTCCAGTGTCACCGTGCAGA, for which the sensor-assay potency score (higher = more potent) was -0.677. Sequence TAGATCAGGAACACTGCTGGGC registered a sensor-assay potency score (higher = more potent) of 0.521.

Another test concerns the target IL18RAP. The test is described as above. As to conditions: shRNA.
With TTTCAGTGTTTGATCATCCAAG, the sensor-assay potency score (higher = more potent) is -0.42.

Consider TTGTTTTCTAAAACATCAGGAA, for which the sensor-assay potency score (higher = more potent) was -0.521. In turn, TTCTGTTCTACTGAGTCCTTTC gave a sensor-assay potency score (higher = more potent) of -0.716.

TTTGAATTTCCTATCAGCCTGA returned a sensor-assay potency score (higher = more potent) of 0.608.

TCATCTTGACACAACAGGCTAC had a sensor-assay potency score (higher = more potent) of 0.09.

TCTCACTTGAACAACAGCTCTG came in with a sensor-assay potency score (higher = more potent) of 0.299. Sequence TTAACTTCTAAAATCATCTTGA gave a sensor-assay potency score (higher = more potent) of 1.

Regarding ATAAACTTCATCCACTACGATT, the sensor-assay potency score (higher = more potent) is -1.45. In the case of TTGGACATCAGATAGGTCGTTA, the sensor-assay potency score (higher = more potent) turned out to be 0.111. Consider TATTTTCTGATTCTGCTCGGAC, for which the sensor-assay potency score (higher = more potent) was -0.239. Regarding TTGTAGTTCAAAGATACTGGGT, the sensor-assay potency score (higher = more potent) was -0.0545. The sequence TTTCTGTTCTACTGAGTCCTTT yielded a sensor-assay potency score (higher = more potent) of -0.456.

A further test deals with IL32. The description is as above. The conditions noted are these: shRNA.
As to TAAAATCTTTCTATGGCCTGGT, the sensor-assay potency score (higher = more potent) was found to be 0.537.

Take TTTATCATAAAATCTTTCTATG: the sensor-assay potency score (higher = more potent) is -1.15. TTTTTCAAGTAGAGGAGTGAGC displayed a sensor-assay potency score (higher = more potent) of -0.743. On the same count and under the same terms, the result for TTTTATCATAAAATCTTTCTAT reads -0.484. Same read-out and setting: the result for TGCGGGATCCTCAACATCCGGG reads -0.63; that for TAGGACTGGAAAGAGGACATGA, 0.275; that for TAGGACTTGTCACAAAAGCTCT, -1.15. In turn, TGAAGTCGTCCTCCAGCTCTGC came in with a sensor-assay potency score (higher = more potent) of -1.04. TAGAGGAGTGAGCTCTGGGTGC registered a sensor-assay potency score (higher = more potent) of -1.21.

TTGCGGGATCCTCAACATCCGG yielded a sensor-assay potency score (higher = more potent) of -1.68. Still for that read-out and setting: the result for ATAAAATCTTTCTATGGCCTGG reads -0.133; that for TTTGAAGTCGTCCTCCAGCTCT, -0.749.

Another test addresses IL5. Described as above. As to conditions: shRNA.
TTCTTTATTAAGGACAAGTTTT: the sensor-assay potency score (higher = more potent) was -1.48. Consider TTACTCTCCGTCTTTCTTCTCC, for which the sensor-assay potency score (higher = more potent) worked out at 0.308. On to TCTTTCACCAATGCACTTGTGG, for which the sensor-assay potency score (higher = more potent) was -0.0823. For TTGAATAGTCTTTCCACAGTAC, the sensor-assay potency score (higher = more potent) stood at 0.569. Same read-out and setting: the result for TACACCAAGAAACTCTTGCAGG reads -0.92; that for TTGCACAGTTTGACTCTCCAGT, -0.479. Same read-out and setting: the result for TTTTATGTACAGGAACAGGAAT reads -1.18; that for TTTTGAATAGTCTTTCCACAGT, -0.99.

TACAGGAACAGGAATCCTCAGA: the sensor-assay potency score (higher = more potent) is -0.449. In turn, TATTTCTTTATTAAGGACAAGT came in with a sensor-assay potency score (higher = more potent) of -0.457.

As for TTCTTCAGTGCACAGTTGGTGA, the sensor-assay potency score (higher = more potent) was -1.09.

In turn, TTTGACTCTCCAGTGTGCCTAT registered a sensor-assay potency score (higher = more potent) of -0.108.
